Entries with a potency or affinity are not part of this list. Calls of active or inactive are those of the source.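 Rule for the calls: active = cell killing with a fitted half-effect concentration at or below twice the top valid dose; inconclusive = flat curve with 30 to 70 percent drop, or poor fit; inactive = the rest.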
Experiment: viability loss in HEK293T kidney cells – cell-based, ATP luminescence, cherry-pick, set 6, cytotoxicity control, dose response (AID 1053126)

Compound | outcome
S=c1[nH]c2ccc(Cc3ccc4[nH]c(=S)[nH]c4c3)cc2[nH]1 | inactive
CCOC(=O)C1CCCN(CCCc2ccccc2)C1 (stereo not drawn) | inactive
CCN(CC)c1ccc2c(C)c(Cl)c(=O)oc2c1 | inactive
CCOc1ccc(C(=O)c2cc3ccc(O)cc3oc2=O)cc1 | inactive
CCOCCCNc1c(CC)c(C)c(C#N)c2nc3ccccc3n12 | inactive
COc1ccc(C2C3=C(CCCC3=O)N(CC(=O)O)C3=C2C(=O)CCC3)cc1 | inactive
CN(C)CCOCCOc1ccc(Cl)c2ccccc12 | inactive
O=C(COC(=O)c1cc(S(=O)(=O)N2CCCCC2)ccc1N1CCOCC1)c1ccccc1Cl | inactive
CCN(CC)CCCNc1nc(C)cc(COC)c1C#N | inactive
CCCCN(CCCC)CC(O)Cn1c2ccccc2c(=O)c2ccccc21 (stereo not drawn) | inactive
Cc1c2c(n3c(nc4ccccc43)c1C#N)N(CCN1CCOCC1)CC2 | inactive
CC(=O)NNc1cc(N2CCOCC2)nc(N2CCOCC2)n1 | inactive
CN(C)/C=C/C(=O)c1c(F)cccc1F | inactive
Cc1cccn2c(=O)c3cc(C(=O)NCC4CCCO4)c(=N)n(CC4CCCO4)c3nc12 (stereo not drawn) | inactive
Cc1ccc(NC(=O)Nc2ccnc(-c3cccnc3)n2)cc1 | inactive
CCOc1ccc(-n2c(SCC(=O)Nc3nccs3)nnc2-c2ccoc2C)cc1 | inactive
C=CCc1c(O)c(CC)cc2c(C)cc(=O)oc12 | inactive
CCCCCCc1cc2cc(S(=O)(=O)c3ccc(C)cc3)c(=O)oc2cc1O | inactive
CCc1nc(SCC(=O)c2ccccc2)c2ccccc2n1 | inactive

Compound | outcome
O=C(/C=C/c1ccccc1)C1=C(O)C(=O)N(CCO)C1c1ccc2c(c1)OCO2 (stereo not drawn) | inactive
O=C(O)c1cccc(Nc2nc(-c3cc4ccccc4oc3=O)cs2)c1 | inactive
CC(C)N1CCc2c(sc(NC(=O)Cc3ccccc3)c2C#N)C1 | inactive
CC1=C(C(=O)N2CCN(c3cc(C)ccc3C)CC2)C2(CCCCC2)OC1=O | inactive
NC(=O)c1cc([N+](=O)[O-])ccc1NCc1cccnc1 | inactive
COCc1cc(C)nc(SCC(=O)Oc2ccc(Cl)cc2)c1C#N | inactive
Cc1oc(/N=C/c2ccc(O)cc2O)c(C#N)c1C | inactive
CCCCCCc1cc2cc(S(=O)(=O)c3ccc(F)cc3)c(=O)oc2cc1O | inactive
COc1ccc(CCN=C(N)NS(=O)(=O)c2ccc(F)cc2)cc1 | inactive
CC(=O)N=c1c(C#N)cc2c(=O)n3ccccc3nc2n1CCCOC(C)C | inactive
CC1CCCCC1NC(=O)CN1C(=O)c2cccc(N)c2C1=O (stereo not drawn) | inactive
Nc1nc(-c2cc(O)ccc2[N+](=O)[O-])cc(-c2ccccc2)c1[N+](=O)[O-] | inactive
Cc1c(O)ccc2cc(S(=O)(=O)c3ccccc3)c(=O)oc12 | inactive
Cc1cc(=O)oc2cc(OC(=O)c3cncc(Br)c3)ccc12 | inactive
CC1(C)CC(=O)C2=C(C1)OC(N)=C(C#N)[C@@H]2c1ccccc1[N+](=O)[O-] | inactive
CC(=O)c1cc2c(ccc3ccccc32)oc1=O | inactive
O=[N+]([O-])c1cccc(Nc2c3ccccc3nc3ccccc23)c1 | inactive
COc1ccc(Cn2nnnc2C(CC(C)C)N2CCC(C(N)=O)CC2)cc1 (stereo not drawn) | inactive
Cn1cccc1/C=N/NC(=O)c1sc2cc(Cl)ccc2c1Cl | inactive

Reference: PubChem BioAssay AID1053126 (Broad Institute, 2014)
